Measured values: the supplement of paper PMC7724964

Experiments:
Experiment in all cases: phage ELISA signal ratio (GST-PRM binding over GST background); higher = stronger binding of peptide-phage to the PRM
[1] = biological target: T1, NR4A2 327-598 Hormone_recep (domain begin residue: 327, domain end residue: 598), P43354
T1 chain: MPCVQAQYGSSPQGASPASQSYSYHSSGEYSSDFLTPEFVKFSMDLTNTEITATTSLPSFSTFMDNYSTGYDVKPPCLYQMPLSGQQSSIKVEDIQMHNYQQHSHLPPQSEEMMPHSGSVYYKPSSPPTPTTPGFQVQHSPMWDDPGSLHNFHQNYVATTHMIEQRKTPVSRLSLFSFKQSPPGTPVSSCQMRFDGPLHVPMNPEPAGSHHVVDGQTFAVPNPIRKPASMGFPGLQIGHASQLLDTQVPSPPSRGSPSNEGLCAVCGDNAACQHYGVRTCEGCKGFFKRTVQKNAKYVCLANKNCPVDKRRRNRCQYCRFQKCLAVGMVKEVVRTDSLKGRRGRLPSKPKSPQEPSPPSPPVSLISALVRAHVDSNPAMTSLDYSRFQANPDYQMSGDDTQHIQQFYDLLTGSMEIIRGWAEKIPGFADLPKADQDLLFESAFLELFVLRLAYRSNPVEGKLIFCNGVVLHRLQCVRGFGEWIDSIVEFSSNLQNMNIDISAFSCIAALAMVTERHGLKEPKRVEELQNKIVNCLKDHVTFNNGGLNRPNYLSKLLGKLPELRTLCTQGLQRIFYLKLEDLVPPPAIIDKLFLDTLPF
Method in brief: (§1)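 Each value is the phage ELISA signal on the glutathione S-transferase (GST)-domain fusion divided by the signal on GST alone. Human peptide recognition domains were expressed in 96-well plates, fused to the C-terminus of GST, and selected against an M13 phage library carrying randomized, cysteine-free, glycine-flanked hexadecapeptides on the gene-8 major coat protein. After five selection rounds, approximately 48 individual clones from rounds 4 and 5 were tested by phage ELISA, and positive clones were sequenced.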

[2] = biological target: T2, NR2C1 355-603 Hormone_recep (domain begin residue: 355, domain end residue: 603), P13056
T2 chain: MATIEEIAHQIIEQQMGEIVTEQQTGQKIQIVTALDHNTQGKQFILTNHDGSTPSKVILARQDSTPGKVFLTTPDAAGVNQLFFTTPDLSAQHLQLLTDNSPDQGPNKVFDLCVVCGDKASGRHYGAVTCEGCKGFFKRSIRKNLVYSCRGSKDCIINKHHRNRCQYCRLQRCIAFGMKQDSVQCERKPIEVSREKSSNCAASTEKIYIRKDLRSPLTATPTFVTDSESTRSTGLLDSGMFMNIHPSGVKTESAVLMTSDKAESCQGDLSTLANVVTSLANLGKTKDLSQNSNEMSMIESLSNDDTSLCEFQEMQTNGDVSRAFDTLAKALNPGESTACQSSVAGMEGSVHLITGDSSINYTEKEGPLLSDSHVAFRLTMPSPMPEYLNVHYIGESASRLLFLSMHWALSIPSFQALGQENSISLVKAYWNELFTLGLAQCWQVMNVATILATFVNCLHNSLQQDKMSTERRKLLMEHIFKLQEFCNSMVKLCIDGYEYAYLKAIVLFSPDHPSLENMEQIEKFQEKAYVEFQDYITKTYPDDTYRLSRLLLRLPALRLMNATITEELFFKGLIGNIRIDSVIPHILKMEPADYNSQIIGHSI
Method in brief: as §1

[3] = biological target: MSH6 89-203 PWWP (domain begin residue: 89, domain end residue: 203), P52701
Method in brief: as §1

[4] = biological target: T3, ZGPAT 120-268 zf-CCCH+TUDOR (domain begin residue: 120, domain end residue: 268), Q8N5A5
T3 chain: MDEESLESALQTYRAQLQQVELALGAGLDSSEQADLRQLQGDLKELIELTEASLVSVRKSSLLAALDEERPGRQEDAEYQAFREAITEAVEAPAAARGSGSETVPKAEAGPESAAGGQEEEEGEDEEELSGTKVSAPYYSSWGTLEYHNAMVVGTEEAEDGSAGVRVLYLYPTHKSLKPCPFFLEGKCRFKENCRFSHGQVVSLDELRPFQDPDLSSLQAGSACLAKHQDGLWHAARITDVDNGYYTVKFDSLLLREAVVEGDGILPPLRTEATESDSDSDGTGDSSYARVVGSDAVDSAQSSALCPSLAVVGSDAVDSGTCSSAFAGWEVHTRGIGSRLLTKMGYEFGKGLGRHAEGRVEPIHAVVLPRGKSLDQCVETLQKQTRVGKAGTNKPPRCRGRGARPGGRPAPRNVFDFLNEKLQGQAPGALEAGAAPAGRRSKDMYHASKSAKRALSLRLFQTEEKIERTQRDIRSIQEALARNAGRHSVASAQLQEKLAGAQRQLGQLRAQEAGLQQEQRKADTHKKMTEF
Method in brief: as §1

[5] = biological target: NR5A2 297-541 Hormone_recep (domain begin residue: 297, domain end residue: 541), O00482
Method in brief: as §1

[6] = biological target: T4, NR1H3 204-447 Hormone_recep (domain begin residue: 204, domain end residue: 447), Q13133
T4 chain: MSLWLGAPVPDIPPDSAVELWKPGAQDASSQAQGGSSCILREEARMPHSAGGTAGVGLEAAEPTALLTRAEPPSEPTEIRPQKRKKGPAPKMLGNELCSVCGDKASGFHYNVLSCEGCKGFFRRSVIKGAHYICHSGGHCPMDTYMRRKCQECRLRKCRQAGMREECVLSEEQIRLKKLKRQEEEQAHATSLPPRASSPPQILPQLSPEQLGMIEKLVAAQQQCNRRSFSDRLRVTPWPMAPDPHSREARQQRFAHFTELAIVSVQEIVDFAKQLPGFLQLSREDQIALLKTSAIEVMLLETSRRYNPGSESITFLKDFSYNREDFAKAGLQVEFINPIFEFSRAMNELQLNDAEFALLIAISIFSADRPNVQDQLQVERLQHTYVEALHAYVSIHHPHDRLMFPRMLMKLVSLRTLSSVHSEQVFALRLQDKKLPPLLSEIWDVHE
Method in brief: as §1

[7] = biological target: T5, NFKBIA 70-282 EF-hand_6 (domain begin residue: 70, domain end residue: 282), P25963
T5 chain: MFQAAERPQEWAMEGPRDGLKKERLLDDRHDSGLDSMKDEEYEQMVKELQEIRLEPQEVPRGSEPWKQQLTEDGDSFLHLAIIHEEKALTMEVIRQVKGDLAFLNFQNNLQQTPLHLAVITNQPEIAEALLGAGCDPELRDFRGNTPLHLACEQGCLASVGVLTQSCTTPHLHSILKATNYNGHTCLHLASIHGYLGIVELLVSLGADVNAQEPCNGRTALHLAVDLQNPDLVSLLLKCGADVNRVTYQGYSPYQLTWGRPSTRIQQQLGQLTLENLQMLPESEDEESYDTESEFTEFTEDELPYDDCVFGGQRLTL
Method in brief: as §1

[8] = biological target: T6, NUP98 730-880 Nucleoporin2 (domain begin residue: 730, domain end residue: 880), P52948
T6 chain: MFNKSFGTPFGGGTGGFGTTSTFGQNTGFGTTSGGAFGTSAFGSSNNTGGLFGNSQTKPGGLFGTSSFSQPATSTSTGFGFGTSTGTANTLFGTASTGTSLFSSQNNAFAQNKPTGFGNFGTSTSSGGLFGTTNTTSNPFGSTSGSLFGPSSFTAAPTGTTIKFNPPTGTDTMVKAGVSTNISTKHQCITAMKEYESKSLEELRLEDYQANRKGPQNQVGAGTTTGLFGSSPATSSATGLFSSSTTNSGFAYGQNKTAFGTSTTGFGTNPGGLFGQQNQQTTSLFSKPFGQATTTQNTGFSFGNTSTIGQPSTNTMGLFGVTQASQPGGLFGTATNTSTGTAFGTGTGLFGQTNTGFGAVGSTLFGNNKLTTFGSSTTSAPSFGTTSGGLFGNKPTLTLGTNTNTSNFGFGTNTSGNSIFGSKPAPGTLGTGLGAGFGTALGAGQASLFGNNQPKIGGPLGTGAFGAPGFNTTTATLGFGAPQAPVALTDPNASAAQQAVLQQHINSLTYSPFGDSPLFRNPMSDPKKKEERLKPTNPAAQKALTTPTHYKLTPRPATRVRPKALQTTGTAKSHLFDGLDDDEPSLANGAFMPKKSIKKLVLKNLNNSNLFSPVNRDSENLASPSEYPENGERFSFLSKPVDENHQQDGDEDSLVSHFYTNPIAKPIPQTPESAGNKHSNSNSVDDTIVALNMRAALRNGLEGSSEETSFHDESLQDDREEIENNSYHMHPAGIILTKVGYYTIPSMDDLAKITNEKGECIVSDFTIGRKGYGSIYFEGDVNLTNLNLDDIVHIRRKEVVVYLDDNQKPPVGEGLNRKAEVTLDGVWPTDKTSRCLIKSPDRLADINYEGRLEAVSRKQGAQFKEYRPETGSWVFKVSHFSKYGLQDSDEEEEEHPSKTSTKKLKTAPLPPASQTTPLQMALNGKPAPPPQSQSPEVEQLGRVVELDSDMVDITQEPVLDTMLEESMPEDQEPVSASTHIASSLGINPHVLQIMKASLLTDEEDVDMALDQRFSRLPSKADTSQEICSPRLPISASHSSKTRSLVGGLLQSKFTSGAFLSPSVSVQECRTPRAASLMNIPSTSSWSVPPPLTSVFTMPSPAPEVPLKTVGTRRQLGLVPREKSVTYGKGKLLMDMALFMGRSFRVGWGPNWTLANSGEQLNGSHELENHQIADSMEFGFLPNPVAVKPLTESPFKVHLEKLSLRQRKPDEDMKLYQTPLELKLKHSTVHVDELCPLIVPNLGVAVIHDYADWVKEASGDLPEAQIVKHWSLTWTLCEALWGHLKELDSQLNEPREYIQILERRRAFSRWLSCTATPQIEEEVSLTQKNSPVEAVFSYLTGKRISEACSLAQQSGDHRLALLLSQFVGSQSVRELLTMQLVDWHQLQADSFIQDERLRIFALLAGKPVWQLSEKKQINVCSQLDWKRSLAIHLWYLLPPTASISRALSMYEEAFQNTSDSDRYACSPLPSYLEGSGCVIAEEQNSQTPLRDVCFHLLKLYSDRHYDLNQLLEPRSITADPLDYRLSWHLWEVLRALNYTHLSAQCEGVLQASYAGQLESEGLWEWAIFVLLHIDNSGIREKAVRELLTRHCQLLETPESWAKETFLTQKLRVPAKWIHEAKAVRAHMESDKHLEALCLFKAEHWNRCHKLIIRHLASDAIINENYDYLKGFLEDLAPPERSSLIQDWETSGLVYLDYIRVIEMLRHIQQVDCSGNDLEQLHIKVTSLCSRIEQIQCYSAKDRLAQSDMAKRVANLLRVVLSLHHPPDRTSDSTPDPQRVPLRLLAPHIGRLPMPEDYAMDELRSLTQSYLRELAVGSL
Method in brief: as §1

Chain of NR5A2 297-541 Hormone_recep (domain begin residue: 297, domain end residue: 541), O00482 (O00482 whole entry): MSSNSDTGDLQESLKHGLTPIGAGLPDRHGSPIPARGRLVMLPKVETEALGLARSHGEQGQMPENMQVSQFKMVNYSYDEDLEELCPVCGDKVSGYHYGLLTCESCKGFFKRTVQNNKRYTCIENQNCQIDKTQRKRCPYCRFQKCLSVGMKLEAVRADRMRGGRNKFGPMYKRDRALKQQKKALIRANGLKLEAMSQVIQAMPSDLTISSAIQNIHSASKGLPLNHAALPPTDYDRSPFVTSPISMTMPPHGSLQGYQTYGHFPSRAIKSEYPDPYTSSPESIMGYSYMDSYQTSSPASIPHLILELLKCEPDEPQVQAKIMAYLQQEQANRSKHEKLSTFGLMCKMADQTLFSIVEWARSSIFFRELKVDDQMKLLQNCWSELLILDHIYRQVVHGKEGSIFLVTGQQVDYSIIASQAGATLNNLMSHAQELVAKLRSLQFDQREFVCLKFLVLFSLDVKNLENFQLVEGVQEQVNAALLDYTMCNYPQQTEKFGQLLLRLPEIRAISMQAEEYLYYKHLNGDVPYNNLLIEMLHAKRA
Chain of MSH6 89-203 PWWP (domain begin residue: 89, domain end residue: 203), P52701 (P52701 whole entry): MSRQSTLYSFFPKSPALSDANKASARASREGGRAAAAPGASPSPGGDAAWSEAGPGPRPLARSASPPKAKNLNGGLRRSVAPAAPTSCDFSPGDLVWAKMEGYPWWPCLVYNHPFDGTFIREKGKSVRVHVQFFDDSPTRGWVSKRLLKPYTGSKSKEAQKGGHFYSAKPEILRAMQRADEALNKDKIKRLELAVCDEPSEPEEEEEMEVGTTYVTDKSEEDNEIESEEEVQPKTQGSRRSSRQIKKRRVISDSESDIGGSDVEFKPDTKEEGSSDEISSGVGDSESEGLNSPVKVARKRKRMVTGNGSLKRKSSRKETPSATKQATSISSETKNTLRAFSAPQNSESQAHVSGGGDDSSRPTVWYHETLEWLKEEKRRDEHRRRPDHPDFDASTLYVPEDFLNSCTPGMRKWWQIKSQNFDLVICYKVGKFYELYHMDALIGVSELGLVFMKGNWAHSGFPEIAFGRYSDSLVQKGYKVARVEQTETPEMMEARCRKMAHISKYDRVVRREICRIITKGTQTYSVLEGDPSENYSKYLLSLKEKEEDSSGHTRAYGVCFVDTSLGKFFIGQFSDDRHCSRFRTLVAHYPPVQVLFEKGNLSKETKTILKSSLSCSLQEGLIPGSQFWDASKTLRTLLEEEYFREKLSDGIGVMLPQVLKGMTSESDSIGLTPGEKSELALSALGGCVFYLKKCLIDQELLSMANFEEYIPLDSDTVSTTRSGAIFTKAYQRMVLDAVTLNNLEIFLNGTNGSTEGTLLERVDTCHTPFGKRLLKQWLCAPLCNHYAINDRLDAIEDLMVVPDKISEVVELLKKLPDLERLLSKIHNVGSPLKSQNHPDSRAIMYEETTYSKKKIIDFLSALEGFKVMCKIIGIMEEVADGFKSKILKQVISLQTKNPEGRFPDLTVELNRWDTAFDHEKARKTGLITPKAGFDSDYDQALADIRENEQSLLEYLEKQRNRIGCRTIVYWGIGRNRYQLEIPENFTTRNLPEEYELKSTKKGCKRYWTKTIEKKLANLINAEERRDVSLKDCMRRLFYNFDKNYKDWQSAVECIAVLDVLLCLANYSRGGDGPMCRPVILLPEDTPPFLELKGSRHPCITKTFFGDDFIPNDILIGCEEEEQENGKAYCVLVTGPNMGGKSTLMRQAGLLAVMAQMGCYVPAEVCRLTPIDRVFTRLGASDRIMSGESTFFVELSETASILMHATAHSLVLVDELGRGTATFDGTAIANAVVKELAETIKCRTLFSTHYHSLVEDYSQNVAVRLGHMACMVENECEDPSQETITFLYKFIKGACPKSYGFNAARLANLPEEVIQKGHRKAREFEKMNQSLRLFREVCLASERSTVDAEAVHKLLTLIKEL

In the case of TMSLWPSSWDIITLNS, the “phage ELISA signal ratio” value [1] is reported as 15.

In the case of LNDSEQWFTWAYKYVD, the “phage ELISA signal ratio” value [1] is reported as 9.75.

For MPDVPYQWVDLTEWFM, the “phage ELISA signal ratio” value [2] was 15.

With DPMSDLFMHNPFVQEP the “phage ELISA signal ratio” value [3] was 7.54 and the “phage ELISA signal ratio” value [4] was 8.79.

For LTMAQQFPYLWSALSN, the “phage ELISA signal ratio” value [5] was 11.2.

TQEMWDWVMMIEMTEF was tested, and the “phage ELISA signal ratio” value [6] was 14.

In the case of YWEHSNELDYWVEFIA, the “phage ELISA signal ratio” value [7] is reported as 5.67 and the “phage ELISA signal ratio” value [8] is reported as 16.9.

For GEDPPPYSPLTSPDSG, the “phage ELISA signal ratio” value [7] was 4.18.

DYPEVEWLTQQWDFWS was tested, and the “phage ELISA signal ratio” value [6] was 17.

With AFKQLMFHVIGEEYSV the “phage ELISA signal ratio” value [1] was 30.5.

In the case of QQAQPRWWSMVLQHEW, the “phage ELISA signal ratio” value [5] is reported as 4.92.

For YMVEEHYYDLMQMLGS, the “phage ELISA signal ratio” value [7] was 11.

With QWSVEPWWHEMVIQGI the “phage ELISA signal ratio” value [1] was 24.1.
